According to ChEMBL document CHEMBL4513216, “Probing the Open Global Health Chemical Diversity Library for Multistage-Active Starting Points for Next-Generation Antimalarials” (ACS Infect Dis, 2020):
Out of some 69,000 compounds screened, about 8,600 (12%) showed an effect of 50% or more. The sample as a whole holds a higher share of strong results than the screen did.

What follows are compounds tested on Plasmodium berghei (assay: Screen against P. berghei liver stage (PbLuc), transformed with Luciferase, at 10uM). Conditions: tested at 10 uM.
Format: functional, HepG2

SMILES | INHIBITION [%]
OC1CN(Cc2ccccc2)CCN(c2ccncc2)C1 (configuration not stated) | 57.6
Cc1nnc(N2CC[C@@H](OCC3CC3)[C@@H](Cc3ccccc3)C2)s1 | 92.5
NC(=O)C1CN(Cc2c(O)ccc3oc4c(c23)CCCC4)CCO1 (configuration not stated) | -66.7
CCN(C)C(=O)c1coc(COc2ccccc2)n1 | -8.47
O=C(c1cnccn1)N1CCN(c2ccnc3ccsc23)CC1 | -7.46
Cc1n[nH]c(C(=O)NCc2ccnc(OCC(F)(F)F)c2)c1Br | 81.5
CC(C)=CCC1(CO)CCCN(Cc2nccs2)C1 (configuration not stated) | -21.1
CCN(CC1CCOC1)C(=O)c1ccn(-c2cc(C)ccc2OC)n1 (configuration not stated) | 30.5
CC(=O)N1CCC(Cc2cnc(-c3c(C)nn(C)c3C)cn2)C1 (configuration not stated) | 33.5
CC(C)c1n[nH]c(C2CN(C(=O)c3cc4c(s3)CCC4)CCO2)n1 (configuration not stated) | 52.3
Fc1ccccc1-c1nnn(CCCc2nn[nH]n2)n1 | 78.8
CC(CN1CCOCC1)NCc1nncn1C1CCCCC1 (configuration not stated) | 28.3
CCCC(=O)NC1CCCN(c2cncc(Br)c2)C1 (configuration not stated) | 55.4
COc1nccnc1N1CCC2(CC1)C(=O)N(C)c1ccccc12 | -55
CN1CCn2nc(-c3nc4ccccc4n3C)cc2C1 | 36.4
CC1c2ncc(CN3CCN(C)CC3)n2CCN1Cc1cccnc1 (configuration not stated) | 34.8
CCCc1nc(C)c(C(=O)NCCNc2ncccn2)s1 | 19.6
Cc1ccccc1[C@@H]1CN(Cc2c(C)noc2C)C[C@H]1C(=O)O | 2.25
Cn1cncc1CNC1CC2(CCN(CC3CC3)CC2)c2ccccc21 (configuration not stated) | 45.2
CCOCCCNCc1cc2c(C)cc(C)cc2n2c(=O)n(C)nc12 | 51.5
O=C(c1ccnnc1)N1CCO[C@H]2[C@H](Oc3cccnc3)CC[C@@H]21 | 13.7
O=C([C@H]1CC[C@@H]2[C@@H](CCN2Cc2nccs2)O1)N1CCCCO1 | 19.5

SMILES | INHIBITION [%]
Cc1occc1C(=O)N1CCC2(CC1)NC(=O)CC2c1cnn(C)c1 (configuration not stated) | 42.1
CSC(C)(C)CNC(=O)NCc1cccc(-n2ccnc2)c1 | 17.2
COc1ccc(CC(=O)N2CCCC(Cn3cc(CN)nn3)C2)cc1 (configuration not stated) | 12.7
O=C(c1cc(F)cc2[nH]cnc12)N1CCCCC1Cn1cccn1 (configuration not stated) | 77.4
Cc1cc(OCC(=O)NS(=O)(=O)c2cccnc2)ccc1Cl | 38.5
Cn1cccc1C(=O)NCc1cn2c(n1)CN(C(=O)c1ccsc1)CC2 | 61.1
COc1c(CNCc2ccc(OCC(N)=O)cc2)c(C)nn1C | 35.9
Cc1nc(C2CCN(C)CC2)cc(N2CCOc3ccc(Cl)cc3C2)n1 | 94.3
COCc1noc(C2(c3ccc(F)cc3)CCC2)n1 | 77.2
CCOc1ccc2oc(-c3cnn(C)c3C)c(O)c(=O)c2c1 | 0.207
CN(C)[C@H]1CCCCN(Cc2cnc(NCc3ccccc3)nc2)C1 | 57.5
CCOc1ncccc1NC(=O)N1CCC(CN2CCOCC2)CC1 | 31.65
CCc1nccn1C1CCCN(C(=O)CCCc2ccccn2)C1 (configuration not stated) | -6.14
Cc1cnn(CC(C)NCc2ccc(-n3cccn3)cc2)c1 (configuration not stated) | -1.58
Cc1ccccc1C(C(=O)NCc1nc(-c2ncccn2)no1)N(C)C (configuration not stated) | -24.9
Cc1nc(Cn2c3c(ccc2=O)CCN(CC2CCC2)CC3)cs1 | -18.5
CCc1nc(C)c(C(=O)NCCNc2ncccn2)s1 | 29.1
CCc1ccc(C(=O)N2CCC(c3nncn3CC)CC2)cc1 | -3.16
NC(=O)c1ccc(NC(=O)N2CCN(c3cccs3)CC2)c(F)c1 | 44.3
COCC1CN(S(C)(=O)=O)Cc2ncn(CC3CC3)c21 (configuration not stated) | -3.1
Cc1noc(C)c1CN1CC[C@H]2C[C@@H](c3ccncn3)O[C@@H]2C1 | 21.6
O=S(=O)(c1cn[nH]c1)N1C[C@@H](O)[C@H](N2CCc3ccccc3C2)C1 | -51.3

SMILES | INHIBITION [%]
Cc1cnccc1CN1CC[C@@](C)(O)[C@H](Oc2cccc(F)c2)C1 | 56
CCCN(CCc1ccccn1)C(=O)Cn1cc(C)cn1 | 78.8
CCS(=O)(=O)NC(CCSC)C(=O)Nc1ccccc1C (configuration not stated) | 20
CS(=O)(=O)c1cnc(CC2CC2)nc1C1CCCNC1 (configuration not stated) | 41.7
CC(C(=O)NCCc1ccc2c(c1)OCCO2)n1cncn1 (configuration not stated) | 35.4
CN(Cc1noc2c1CCCC2)C(=O)Nc1ccc2oc(=O)n(C)c2c1 | 36.4
O=C(Cn1c(=O)oc2ccccc21)N1Cc2cnn(CCO)c2C1 | 13.7
CC(NC(=O)NCc1cc(Br)cs1)c1ccccn1 (configuration not stated) | 82.6
CCS(=O)(=O)NC(CCSC)C(=O)Nc1ccc(F)cc1 (configuration not stated) | 38
O=C(c1ccncc1)N1C[C@@H]2CCN(c3cccnc3)C[C@@H]2C1 | 47.4
CCc1ccc(C(=O)N2CCCC(CNS(C)(=O)=O)C2)o1 (configuration not stated) | -26.6
Clc1ccc2[nH]c3c(c2c1)CCCC3c1nn[nH]n1 (configuration not stated) | 30.2
CCc1n[nH]c(C2CN(Cc3nc(C4CC4)no3)CCO2)n1 (configuration not stated) | 64.9
CC(CS(C)(=O)=O)N(C(=O)CCc1cccc(F)c1)C1CC1 (configuration not stated) | -35
Cc1nc[nH]c1CN1C[C@H]2CC[C@@H](C1)N(C(=O)CCc1cccnc1)C2 | 8.38
CCC(C(=O)NCc1nc(C)cc(C(F)(F)F)n1)n1cccn1 (configuration not stated) | 8.08
CC(=O)N1CCN(C(=O)NC(C)C)CC2(CC(=O)N(C)C2)C1 (configuration not stated) | -3.52
OCCN1CCN(Cc2coc(-c3cccc(F)c3)n2)CC1 | 48.4
CN(C)CC1COCCN1C(=O)c1ccccc1C(=O)c1ccccc1 (configuration not stated) | 22.6
c1cnc(N2CCO[C@H]3CN(Cc4ccsc4)C[C@H]32)nc1 | 42.7
NC(=O)CN1CCCC(c2cncc(Nc3ncccn3)n2)C1 (configuration not stated) | 59
O=C(O)c1ccc2[nH]cc(CN3CCOCC3)c2c1 | -9.76

SMILES | INHIBITION [%]
CCCN(C)CCC(=O)N1CCCC1Cn1cccn1 (configuration not stated) | -15.5
O=C(Nc1ccc(F)c(F)c1)N1CCC2(CCC(=O)N(C3CC3)C2)CC1 | 36
CN1CCOC(CNCc2coc(-c3ccccc3)n2)C1 (configuration not stated) | 22.5
CNC(=O)CN1CCC(NC(=O)N(C)Cc2c(C)noc2C)CC1 | 34.25
c1cncc(Cc2nnc3n2CCN(CC2CCCNC2)CC3)c1 (configuration not stated) | 16.3
O=C(c1ccc(O)nc1)N1CCC(Nc2cccnn2)CC1 | 29.4
CC(C)Nc1ncc(-c2ccncc2)c([C@@H]2CCCO2)n1 | 11.8
CCc1ncc2c(n1)CN(Cc1cccc(OCC(N)=O)c1)CC2 | 0.914
O=C(O)CCc1cccc(C2CCCN2Cc2cccc(Cl)c2)n1 (configuration not stated) | 19.6
Cc1nn2c(-c3snnc3C)nnc2s1 | 61.8
N#Cc1ccc(CCC(=O)N2CCCC(n3cncn3)C2)cc1 (configuration not stated) | 19.2
Oc1nc(N2CCOCC2)nc2c1CCN(Cc1cccnc1)CC2 | 23.3
O=C(Nc1cc(Cl)ccc1N1CCCCC1)c1ccccn1 | 56.3
CNC(=O)c1cc(NC(=O)Nc2cnn(CC(C)C)c2)ccc1F | 1.56
CCC(c1ccccc1)c1nn2c(CN(CC)CC)nnc2s1 (configuration not stated) | 23.1
CCN1CCN(c2ccccc2NC(=O)NCc2ccon2)CC1 | 50.4
CC(C)c1cc(CN(C)C(=O)CN2CCCCC2=O)no1 | 15.4
Cn1cccc1C(=O)N1CCCC(Cn2cc(CO)nn2)C1 (configuration not stated) | -2.39
COc1ccc2nnc(CCCC(=O)NCCc3ccccc3)n2n1 | -31
Cc1ccnc(C2(C)CCCN2S(=O)(=O)c2c(C)noc2C)n1 (configuration not stated) | 0.705
Cc1nnc([C@]23COC[C@H]2CN(S(=O)(=O)c2cccnc2)C3)o1 | -2.26
CNS(=O)(=O)CC(=O)N1CCC(c2cc3ccccc3[nH]2)CC1 | 18.6

SMILES | INHIBITION [%]
CCC1c2ccccc2CCN1CCNS(C)(=O)=O (configuration not stated) | 18
CC(c1nc(C2CC2)no1)N(C)Cc1ccc(Cl)cc1 (configuration not stated) | 43.1
Cc1nnc(N2C[C@H](OCc3cccnc3)[C@H]3OCCC[C@H]32)s1 | 47.9
CCOc1ccc2[nH]c(=O)c(CN3CCCC(CO)(CO)C3)cc2c1 | -46.4
CN1CCC(c2nnc3ccc(C(=O)NC4CCCC4)cn23)C1 (configuration not stated) | -1.26
CC(C)c1noc(CCCC(=O)NCCOc2ccccc2)n1 | 46.4
CCN(Cc1cccc(C)c1)Cn1nc(C)c2c(C)onc2c1=O | 49.8
COC(=O)c1cccc(C(=O)N(CCC#N)CC(C)(C)C)c1 | 68.6
CN(C)C(=O)NCC(=O)N1CCCC2(CCC(=O)N(CC3CC3)C2)C1 (configuration not stated) | 24.9
CCN1CCN(C(=O)c2ccc(=O)n(C)c2)c2ccccc21 | 44.1
CCn1ccnc1CN1CCCC(CO)(Cc2cccc(Cl)c2)C1 (configuration not stated) | 79.3
Cc1cc(C(=O)N2CC[C@H]3[C@@H]2CCC(=O)N3c2ccccc2)no1 | 53.9
CCN(CC)C(=O)CS(=O)(=O)c1cc(OC)c(OC)cc1C | -48.3
Cc1ccc([C@]2(O)CC[C@H]3CN(Cc4ccc(Cl)cc4Cl)C[C@H]32)nc1 | 93.1
CS(=O)(=O)CCC(=O)Nc1cc(F)ccc1OCC1CCCO1 (configuration not stated) | -14
CS(=O)(=O)c1cn[nH]c1C1CCCCN1C(=O)c1ccsc1 (configuration not stated) | -69.5
Cc1noc(C(C)C)c1C(=O)NCC(c1ccccc1)N(C)C (configuration not stated) | -7.35
CCOCC(=O)NCC1(NC(C)c2ccccc2)CCOCC1 (configuration not stated) | 42
CC(C)CC(=O)N1CCCC2(CC(C(=O)Nc3ccccc3)=NO2)C1 (configuration not stated) | 3.58
